This note sets out measurements from PubChem BioAssay (NCATS).

Values joined by “and” are separate entries in the source; they are usually repeats but may differ in a detail not shown here. Identical values can stand only once. Inconclusive results are not listed. Active and inactive are the calls of the source. Unless noted, calls come from the whole dose curve; as a rule, active = well fitted curve in either direction with a large enough effect (not every such curve was filed as active); inconclusive = small, poorly fitted or top-dose-only effect, or another doubt; inactive = flat fitted curve, though single readings scatter.

Assay [1] is described as follows: AP1 Signaling Pathway (AID 357).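 Note: ME-180 reporter cells stimulated with EGF at its EC50 level; % is set by controls: 0 for no effect and ±100 for the full control effect.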 The essentials:
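Read-out was the 460nm/530nm emission ratio (excitation 405nm) after CCF4 loading for 2.5 hours at room temperature. Cells carried an AP-1-driven beta-lactamase reporter, were stimulated with EC50 EGF plus compound for 5 hours, and AC50 values came from titrations.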

Assay [2] concerns the target Cytochrome P450 1A2 (Homo sapiens) (UniProt P05177). The assay can be described thus: p450-cyp1a2 (AID 410; calls by dose curve; note: potency is the fitted concentration of half-maximal effect;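 for activity change, negative = inhibition: -100% = full effect of reference inhibitor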). Summed up:
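O-Demethylation of luciferin 6' methyl ether by human CYP1A2 is monitored as luciferase luminescence. Substrate sits at Km (100uM); enzyme is 20nM. Values are scaled to 57 uM furafylline as maximal inhibition.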

Assay [3] can be described thus: NFAT Signaling Pathway (AID 444).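 Note: carbachol stimulus at about its EC50 of 1 µM final; % is set by controls: 0 for no effect and ±100 for the full control effect.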 The conditions noted are these: Jurkat NFAT-bla M1, carbachol, beta-lactamase ratio, 5 h. The essentials: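 Jurkat cells with NFAT-driven β-lactamase reporter and co-expressed M1 receptor, stimulated with carbachol (final 1 uM, ~EC50), compound titration, 5 h at 37 °C. CCF4 loaded 1 h at RT; 460/530 nm ratio gave %activity and AC50.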

Assay [4] can be described thus: Stat Signaling Pathway (AID 446).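 Note: ME-180 cervical cancer cells given 40 pM IL-6 alongside compound; SIE-controlled beta-lactamase reporter measured as 460/530 nm FRET emission ratio; % is set by controls: 0 for no effect and ±100 for the full control effect.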 Summed up:
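Overnight-plated ME-180 cells bearing a STAT Inducible Element beta-lactamase reporter; 5 h co-exposure to compound and 40 pM IL-6; values normalized to 300 pM IL-6 and 125 nM JAK inhibitor controls.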

The target in assay [5] is Glucocorticoid receptor (Homo sapiens) (UniProt P04150). The assay can be described thus: GR-GFP Redistribution (AID 450;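 active = compounds whose dose series gives a full or clear partial fitted curve of increased nuclear translocation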; note: potency is the fitted concentration of half-maximal effect). The conditions noted are these: U2OS GR-GFP nuclear translocation, laser cytometry, 2 h.
Assay [6] shares this target. The assay can be described thus: GR-EFC Redistribution (AID 451; calls by dose curve; note: potency is the fitted concentration of half-maximal effect). The conditions noted are these: CHO-K1 GR-EFC translocation, beta-gal luminescence, 2 h. The essentials:
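CHO-K1 cells expressing nuclear EA and GR-ED fragments of b-gal; compounds titrated up to 46 uM final, 2 h at 37 C. GR nuclear translocation read as complemented b-gal luminescence after 1 h RT detection.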

For assay [7], the target named is Mitogen-activated protein kinase 10 (Mus musculus) (UniProt Q61831). The assay can be described thus: JNK3 AlphaScreen Assay (AID 530).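 Note: kinase came from lysate of stimulated human HepG2 cells; signal reports phosphorylation of biotinylated GST-cJun 1-79 at Ser73 with 10 µM ATP; % is set by controls: 0 for no effect and ±100 for the full control effect.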 Summed up: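 Activity was read by AlphaScreen after JNK3-containing HepG2 lysate (cytokine pre-activated) phosphorylated biotinylated GST-cJun with 10 uM ATP at room temperature. Phospho-Ser73 cJun antibody with Protein-A acceptor beads provided detection.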
(Bead proximity is the source of the signal in Alpha formats.)

The target in assay [8] is 3',5'-cyclic-AMP phosphodiesterase 4B (Homo sapiens) (UniProt Q07343). Description: qHTS Assay for Inhibitors of PDE-IV (AID 607; active = well fitted activation curve with a large enough effect in the main read-out, with a control signal flat, not every such curve was filed as active; note: % of control where 0% means no effect). The essentials:
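Live HEK293 cells with a modified cyclic nucleotide-gated (CNG) channel report intracellular cAMP via membrane-potential dye fluorescence (ex 535/em 590 nm). Endogenous PDE-IV was targeted. Compounds were tested at up to 22.9 uM final; RO 20-1724 100 uM served as control.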
Background: qHTS replaces the single test concentration by a dilution series.

Assay [9] concerns the target Cytochrome P450 3A4 (Homo sapiens) (UniProt P08684). Description: qHTS Assay for Activators of Cytochrome P450 3A4 (AID 885; active = well fitted curve in the direction sought with a large enough effect; an effect the other way counts as inactive or inconclusive; note: nearly all actives have a fitted effect of over 65% in size). Summed up:
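Using 20nM recombinant human CYP3A4 in potassium phosphate (200mM), substrate Luciferin-PPXE at 25uM, luminescent luciferin detection followed a 60-min RT NADPH reaction; data scaled to 57 uM ketoconazole.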

A short description of assay [10]: qHTS Assay for Lipid Storage Modulators (AID 1519; calls by dose curve). The conditions noted are these: Drosophila S3 cells, BODIPY lipid droplet/cell ratio, laser cytometry, cells loaded with oleic acid. The essentials:
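Cells seeded at 5,000 per well were treated with compounds over a concentration series and loaded with oleic acid (400 uM, as added). Lipid droplet fluorescence (488 nm excitation, 500-530 nm channel) was read by laser-scanning cytometry and normalized to 20 uM Triacsin C.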

The target of assay [11] is Ubiquitin carboxyl-terminal hydrolase 1 (Homo sapiens) (UniProt O94782). Description: Inhibitors of USP1/UAF1: Pilot qHTS (AID 504865; active = well fitted curve in the direction sought with a large enough effect; an effect the other way counts as inactive or inconclusive;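 note: rhodamine fluorescence freed from ubiquitin-rhodamine substrate followed over time; top concentration of the series differs between compounds; % is set by controls: 0 for no effect and ±100 for the full control effect; nearly all actives have a fitted effect of over 35% in size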). The essentials:
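In 50mM HEPES pH 7.8 containing 0.5mM EDTA, 1mM TCEP, 0.1 mg/ml BSA and 0.01% Tween-20, 1nM USP1/UAF1 is exposed to compound for 15 min, then Ub-Rho (150nM final) is added and fluorescence is read over time.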

For assay [12], the target named is ATP-dependent 6-phosphofructokinase (Trypanosoma brucei brucei) (UniProt O15648). The assay can be described thus: qHTS Assay to Find Inhibitors of T. brucei phosphofructokinase: hit validation (AID 492961; active = well fitted curve in the direction sought with a large enough effect; an effect the other way counts as inactive or inconclusive; note: % is set by controls: 0 for no effect and ±100 for the full control effect). The essentials:
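Luminescence from ADP-Glo reports ADP generated as T. brucei PFK (1.25 nM) phosphorylates 0.5 mM fructose-6-phosphate using 0.1 mM ATP. Reactions ran 45 min at room temperature, pH 8.0.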

Assay [13] addresses Luciferin 4-monooxygenase (Photinus pyralis) (UniProt P08659). The assay can be described thus: Biochemical firefly luciferase enzyme assay for NPC (AID 624030; active = well fitted curve in the direction sought with a large enough effect; an effect the other way counts as inactive or inconclusive;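 note: purified P. pyralis luciferase at 10 nM with luciferin and ATP substrate; 0% = DMSO and -100% = full luciferase inhibition by PTC124 control; nearly all actives have a fitted effect of over 70% in size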). Summed up:
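Purified P. pyralis luciferase at 10 nM in 50 mM Tris Acetate (final), luminescence read within 5 minutes of enzyme addition to compounds. Activity normalised to PTC124 versus DMSO; concentration-response curves classed by r2, magnitude and activity.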

Assay [14] can be described thus: S16 Schwann cell PMP22 intronic element firefly luciferase assay (AID 624032; active = well fitted curve in the direction sought with a large enough effect; an effect the other way counts as inactive or inconclusive;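 note: plate controls were DMSO for no effect and PTC124 positive control mean for full effect; nearly all actives have a fitted effect of over 30% in size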). Summed up: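 Rat S16 Schwann cells stably carrying firefly luciferase driven by a PMP22 intronic element, in 10% FBS, treated 24 h at 37 C. ONE-Glo luminescence normalized to PTC124 control and DMSO (0%); curves classed by r2, magnitude and activity.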
Assay [15] in a line: qHTS profiling for inhibitors of Plasmodium falciparum proliferation (AID 504749; active = well fitted curve in the direction sought with a large enough effect; an effect the other way counts as inactive or inconclusive; note: potency is the fitted concentration of half-maximal effect;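 for activity, negative = inhibition: 0% = DMSO vehicle and full inhibition = artemisinin control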; for all read-outs here: nearly all actives have a fitted effect of over 60% in size). As to conditions: P. falciparum in erythrocytes, SYBR Green DNA, 72 h; for activity, negative = inhibition: at 28.7 µM (top of the series). Summed up:
(§1)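 Each compound contacts P. falciparum-infected red blood cells for 72 h at 37 C; lysis buffer (Tris, EDTA, saponin, Triton X, SYBR Green I) is added and fluorescence measured next morning; values normalized to controls.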

For assay [16], the system named is C2A. The assay is described as above. The conditions noted are these: P. falciparum in erythrocytes, SYBR Green DNA, 72 h; series mostly up to 28.7 µM. Summed up: as §1
The subject of assay [17] is CP192. Described as above. As to conditions: P. falciparum in erythrocytes, SYBR Green DNA, 72 h; series mostly up to 28.7 µM. The essentials:
as §1

For assay [18], the system named is CP262. The assay is described as above. As to conditions: P. falciparum in erythrocytes, SYBR Green DNA, 72 h; series mostly up to 28.7 µM. The essentials:
as §1

In assay [19] the test system is FAB9. Described as above. As to conditions: P. falciparum in erythrocytes, SYBR Green DNA, 72 h; series mostly up to 28.7 µM. The essentials:
as §1

In assay [20] the test system is CP286. The description is as above. The conditions noted are these: P. falciparum in erythrocytes, SYBR Green DNA, 72 h; series mostly up to 28.7 µM. Summed up: as §1
Setting [21] is: measured here: cell count channel max response.
Where [22] appears, read: measured here: lipid channel max response.

Glucocorticoid receptor (Homo sapiens), sequence (P04150 whole entry, looked up): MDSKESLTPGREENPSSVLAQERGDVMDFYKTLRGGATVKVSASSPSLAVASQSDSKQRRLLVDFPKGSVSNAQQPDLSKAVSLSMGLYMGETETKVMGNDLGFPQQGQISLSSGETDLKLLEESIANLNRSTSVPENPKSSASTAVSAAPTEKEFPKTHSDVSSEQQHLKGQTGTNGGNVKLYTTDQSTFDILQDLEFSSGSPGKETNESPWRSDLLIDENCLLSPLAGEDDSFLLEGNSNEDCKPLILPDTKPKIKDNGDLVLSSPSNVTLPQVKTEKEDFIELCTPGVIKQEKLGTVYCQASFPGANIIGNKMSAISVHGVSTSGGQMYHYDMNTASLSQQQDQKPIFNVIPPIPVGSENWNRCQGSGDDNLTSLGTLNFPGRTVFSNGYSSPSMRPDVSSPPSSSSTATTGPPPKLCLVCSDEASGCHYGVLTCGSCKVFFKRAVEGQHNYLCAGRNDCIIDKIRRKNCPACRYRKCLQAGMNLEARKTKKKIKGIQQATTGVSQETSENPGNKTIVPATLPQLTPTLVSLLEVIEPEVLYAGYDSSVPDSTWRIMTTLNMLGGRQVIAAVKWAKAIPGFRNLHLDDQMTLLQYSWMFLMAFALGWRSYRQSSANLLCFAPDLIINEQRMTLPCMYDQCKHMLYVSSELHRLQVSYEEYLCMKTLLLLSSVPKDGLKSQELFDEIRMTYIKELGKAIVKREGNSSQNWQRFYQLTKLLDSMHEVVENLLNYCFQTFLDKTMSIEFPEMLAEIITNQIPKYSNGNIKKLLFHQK
Cytochrome P450 1A2 (Homo sapiens), sequence (P05177 whole entry, looked up): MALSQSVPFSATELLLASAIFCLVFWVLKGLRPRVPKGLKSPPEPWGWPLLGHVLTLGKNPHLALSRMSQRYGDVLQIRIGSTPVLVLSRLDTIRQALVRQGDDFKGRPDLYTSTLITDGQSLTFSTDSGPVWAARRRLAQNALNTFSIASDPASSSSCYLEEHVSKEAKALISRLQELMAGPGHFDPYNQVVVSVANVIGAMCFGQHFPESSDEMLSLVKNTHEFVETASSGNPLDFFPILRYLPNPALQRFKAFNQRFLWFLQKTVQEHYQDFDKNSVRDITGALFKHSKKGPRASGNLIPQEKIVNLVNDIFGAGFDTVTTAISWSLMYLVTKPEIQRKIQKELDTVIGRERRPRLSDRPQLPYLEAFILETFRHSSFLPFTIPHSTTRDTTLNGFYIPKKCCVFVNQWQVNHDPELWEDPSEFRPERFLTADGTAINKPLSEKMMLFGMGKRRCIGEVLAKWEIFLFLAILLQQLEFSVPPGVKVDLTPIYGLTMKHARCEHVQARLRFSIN
Ubiquitin carboxyl-terminal hydrolase 1 (Homo sapiens), sequence (O94782 whole entry, looked up): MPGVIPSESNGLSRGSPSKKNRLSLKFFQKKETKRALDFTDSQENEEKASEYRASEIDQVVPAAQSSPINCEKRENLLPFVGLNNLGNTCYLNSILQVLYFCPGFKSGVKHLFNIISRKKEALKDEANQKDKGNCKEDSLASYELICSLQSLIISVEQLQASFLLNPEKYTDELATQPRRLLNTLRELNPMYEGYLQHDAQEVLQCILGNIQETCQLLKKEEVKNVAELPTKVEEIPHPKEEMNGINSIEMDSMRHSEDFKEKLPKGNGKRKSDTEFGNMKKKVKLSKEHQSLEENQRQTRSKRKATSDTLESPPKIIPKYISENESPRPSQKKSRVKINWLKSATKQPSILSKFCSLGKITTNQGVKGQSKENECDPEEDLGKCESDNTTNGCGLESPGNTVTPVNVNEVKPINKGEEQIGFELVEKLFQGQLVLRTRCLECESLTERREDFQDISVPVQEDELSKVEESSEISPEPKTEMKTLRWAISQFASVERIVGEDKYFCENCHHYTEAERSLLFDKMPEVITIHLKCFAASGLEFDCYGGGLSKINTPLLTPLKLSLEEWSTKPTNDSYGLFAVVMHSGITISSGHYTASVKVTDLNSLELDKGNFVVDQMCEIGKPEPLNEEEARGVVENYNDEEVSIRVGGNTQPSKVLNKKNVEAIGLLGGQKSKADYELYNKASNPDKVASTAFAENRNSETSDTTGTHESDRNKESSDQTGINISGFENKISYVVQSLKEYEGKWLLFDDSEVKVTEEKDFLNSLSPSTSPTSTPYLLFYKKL
3',5'-cyclic-AMP phosphodiesterase 4B (Homo sapiens), sequence (Q07343 whole entry, looked up): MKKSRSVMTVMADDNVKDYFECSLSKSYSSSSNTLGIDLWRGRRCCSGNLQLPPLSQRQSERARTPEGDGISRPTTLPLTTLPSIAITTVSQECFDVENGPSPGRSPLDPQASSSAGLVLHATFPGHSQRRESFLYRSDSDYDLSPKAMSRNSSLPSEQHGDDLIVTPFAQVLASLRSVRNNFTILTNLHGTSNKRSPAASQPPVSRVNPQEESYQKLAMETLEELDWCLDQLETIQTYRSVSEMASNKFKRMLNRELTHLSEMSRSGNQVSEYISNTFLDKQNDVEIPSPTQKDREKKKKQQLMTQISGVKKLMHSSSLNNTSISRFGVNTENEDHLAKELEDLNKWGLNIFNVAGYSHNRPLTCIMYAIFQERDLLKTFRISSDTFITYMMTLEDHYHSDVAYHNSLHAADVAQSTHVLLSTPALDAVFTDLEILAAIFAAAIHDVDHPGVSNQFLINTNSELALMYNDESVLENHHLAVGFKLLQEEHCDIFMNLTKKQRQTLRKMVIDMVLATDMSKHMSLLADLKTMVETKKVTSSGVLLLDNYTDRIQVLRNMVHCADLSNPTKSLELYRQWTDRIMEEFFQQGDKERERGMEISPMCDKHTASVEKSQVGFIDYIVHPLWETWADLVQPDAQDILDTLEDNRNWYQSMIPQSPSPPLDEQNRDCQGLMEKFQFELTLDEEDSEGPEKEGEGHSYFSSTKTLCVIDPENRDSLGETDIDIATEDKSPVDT
ATP-dependent 6-phosphofructokinase (Trypanosoma brucei brucei), sequence (O15648 whole entry, looked up): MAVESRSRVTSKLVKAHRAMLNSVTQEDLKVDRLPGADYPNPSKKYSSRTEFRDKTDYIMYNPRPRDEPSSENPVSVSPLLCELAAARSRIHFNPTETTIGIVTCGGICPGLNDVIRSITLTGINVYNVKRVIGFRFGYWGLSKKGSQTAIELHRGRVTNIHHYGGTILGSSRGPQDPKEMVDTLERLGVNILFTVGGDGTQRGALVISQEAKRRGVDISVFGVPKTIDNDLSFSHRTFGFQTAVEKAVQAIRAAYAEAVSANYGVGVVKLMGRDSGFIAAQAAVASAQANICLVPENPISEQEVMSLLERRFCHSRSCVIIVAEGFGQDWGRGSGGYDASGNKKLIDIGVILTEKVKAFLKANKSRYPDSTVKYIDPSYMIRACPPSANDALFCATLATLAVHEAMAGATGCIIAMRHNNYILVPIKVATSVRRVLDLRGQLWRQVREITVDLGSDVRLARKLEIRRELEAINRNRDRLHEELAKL
Luciferin 4-monooxygenase (Photinus pyralis), sequence (P08659 whole entry, looked up): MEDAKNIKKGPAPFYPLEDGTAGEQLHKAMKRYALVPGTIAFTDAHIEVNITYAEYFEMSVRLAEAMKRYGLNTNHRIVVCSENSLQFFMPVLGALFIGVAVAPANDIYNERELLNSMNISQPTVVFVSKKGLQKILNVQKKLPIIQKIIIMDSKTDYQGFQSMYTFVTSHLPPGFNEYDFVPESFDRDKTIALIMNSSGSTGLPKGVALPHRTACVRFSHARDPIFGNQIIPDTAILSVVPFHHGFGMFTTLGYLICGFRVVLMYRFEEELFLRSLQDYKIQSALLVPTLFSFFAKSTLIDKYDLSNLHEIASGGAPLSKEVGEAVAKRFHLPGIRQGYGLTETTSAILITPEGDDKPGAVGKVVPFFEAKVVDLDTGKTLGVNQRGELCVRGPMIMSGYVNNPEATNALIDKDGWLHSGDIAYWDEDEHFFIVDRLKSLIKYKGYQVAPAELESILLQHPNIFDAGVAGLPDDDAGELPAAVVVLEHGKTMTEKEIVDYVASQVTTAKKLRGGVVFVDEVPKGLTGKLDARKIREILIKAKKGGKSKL
Cytochrome P450 3A4 (Homo sapiens), sequence (P08684 whole entry, looked up): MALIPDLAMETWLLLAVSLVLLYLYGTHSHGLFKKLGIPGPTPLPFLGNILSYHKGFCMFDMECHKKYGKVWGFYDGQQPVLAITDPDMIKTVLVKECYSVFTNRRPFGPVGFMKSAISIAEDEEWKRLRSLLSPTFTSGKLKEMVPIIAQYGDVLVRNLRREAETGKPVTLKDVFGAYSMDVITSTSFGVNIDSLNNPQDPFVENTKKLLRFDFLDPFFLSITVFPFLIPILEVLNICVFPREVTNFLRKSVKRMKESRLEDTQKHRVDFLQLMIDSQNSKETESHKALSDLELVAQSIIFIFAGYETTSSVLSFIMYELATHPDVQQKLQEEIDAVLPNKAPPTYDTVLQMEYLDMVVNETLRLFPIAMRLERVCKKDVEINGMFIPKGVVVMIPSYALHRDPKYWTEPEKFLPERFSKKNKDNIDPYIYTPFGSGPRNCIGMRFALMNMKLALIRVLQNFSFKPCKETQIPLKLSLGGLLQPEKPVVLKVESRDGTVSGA

`CN1CCc2cc3c(cc2[C@@H]1[C@@H]1OC(=O)c2c1ccc1c2OCO1)OCO3`: the compound was classed as inactive in assay [1], in assay [4] and in [7]. The Potency is 15.8 µM (active) in [2]; > 46 µM (inactive) and > 20.6 µM (inactive) in [5]; > 46 µM (inactive) and > 20.6 µM (inactive) in assay [6]. Moreover, the results for the activity change, negative = inhibition in assay [3] (at 17.2 µM (top of the series)), in [3] (at 38 µM (top of the series)) and in [10] (at 25.7 µM (top of the series)) were 4.41% (inactive), -4.78% (inactive) and -1.13% (inactive), respectively. Further, the Potency result in assay [8], in assay [9] and in assay [11] was “inactive” each time. The max response in assay [10] (setting [21]) was -3.68%; in assay [10] (setting [22]), -5.44%.

As to `O=C(O)CNCP(=O)(O)O`, the compound was classed as inactive in assay [1] and in [4]. The results for the Potency in assay [5] and in assay [6] were > 46 µM (inactive) and > 9.22 µM (inactive), respectively. The activity change, negative = inhibition is 1.05% [at 11.4 µM] (inactive) in assay [7] and 2.6% (inactive) in [10] (at 57.5 µM (top of the series)). In addition, the results for the max response in assay [10] (setting [21]) and in assay [10] (setting [22]) were 16.5% and 20.1%, respectively.

On to `CNC(=O)O/N=C/C(C)(C)SC`, for which the result in assay [7] was inactive. For the same compound, the activity change, negative = inhibition in assay [10] (at 57.5 µM (top of the series)) was 7.39% (inactive). Moreover, the max response amounted to 14.3% in [10] (setting [21]) and 23.9% in assay [10] (setting [22]). In assay [11], the Potency result was “inactive”.

Consider `CS(=N)(=O)CC[C@@H](N)C(=O)O` (stereo not given in full), for which the outcome in assay [1], in [4] and in [7] was inactive. Further, the Potency entry in [2], in [8] and in [11] was “inactive” in each case. Besides, the figures for the activity change, negative = inhibition in assay [3] (at 17.2 µM (top of the series)), in assay [3] (at 38 µM (top of the series)) and in assay [10] (at 25.7 µM (top of the series)) were -1.86% (inactive), 4.5% (inactive) and 0.596% (inactive), respectively. For the same compound, the Potency is > 46 µM (inactive) and > 20.6 µM (inactive) in assay [5]; > 46 µM (inactive) and > 20.6 µM (inactive) in [6]. Besides, the values for the max response in assay [10] (setting [21]) and in assay [10] (setting [22]) were 16.1% and 16%, respectively.

With `O=C(Oc1ccccc1)N1CCC2(CCCN(C(c3ccccc3)c3ccccc3)C2)CC1`, the Potency result in [2] and in assay [8] was “inactive” throughout. The Potency in assay [6] was > 46 µM (inactive). Besides, in assay [7], the call was inactive. Besides, the activity change, negative = inhibition in assay [10] (at 57.5 µM (top of the series)) is 6.26% (inactive). The max response in assay [10] (setting [21]) came to 7.72%; in assay [10] (setting [22]), 16.7%.

Take `COc1ccc2c(c1OC)CN1CCc3cc4c(cc3[C@H]1C2)OCO4`: the outcome in assay [1], in assay [4] and in assay [7] was inactive. For the same compound, the Potency in [2] was 1.58 µM (active); in assay [5], > 20.6 µM (inactive); in assay [6] it was > 20.6 µM (inactive); in assay [15] (parasite line A), 2 µM (active); in [16], 2.24 µM (active); in assay [17] it was 2.03 µM (active). In addition, the Potency in [18] was 1.61 µM (active); in assay [19], 3.16 µM (active). In addition, the figures for the activity change, negative = inhibition in assay [3] (at 17.2 µM (top of the series)) and in assay [10] (at 25.7 µM (top of the series)) were -25.2% (inactive) and -2.73% (inactive), respectively. Further, the Potency result in [8], in assay [12], in [11], in assay [13] and in [14] was “inactive” throughout. Besides, the max response was -16.8% in assay [10] (setting [21]) and -19% in [10] (setting [22]).

Consider `C=CCc1ccc(OC)cc1`, for which the result in assay [7] was inactive. Besides, the Potency result in [9] and in assay [11] was “inactive” each time. For the same compound, in [10] (at 57.5 µM (top of the series)), the activity change, negative = inhibition was 1.63% (inactive). Besides, the max response in [10] (setting [21]) is 21.3%; in assay [10] (setting [22]), 23.9%.

With `C#CCN(C)[C@@H](C)Cc1ccccc1`, the result in assay [1], in assay [4] and in assay [7] was inactive. Moreover, the Potency in assay [2] was 25.1 µM (active) and 10 µM (active); in assay [5], > 46 µM (inactive) and > 20.6 µM (inactive); in assay [6], > 46 µM (inactive) and > 20.6 µM (inactive). Besides, the activity change, negative = inhibition in assay [3] (at 17.2 µM (top of the series)) is -14.3% (inactive); in [3] (at 38 µM (top of the series)), -2.85% (inactive); in assay [10] (at 25.7 µM (top of the series)) it was -2.3% (inactive). The Potency entry in [8], in assay [12], in assay [13], in [14], in assay [16] and in assay [17] was “inactive” each time. For the same compound, the Potency result in assay [18], in assay [20] and in assay [19] was “inactive” throughout. The max response was 2.02% in assay [10] (setting [21]) and -0.249% in assay [10] (setting [22]). Besides, the results for the activity, negative = inhibition in assay [15] (parasite line A) and in [15] (parasite line B) were -9.65% (inactive) and 13.3% (inactive), respectively.
